Experimental findings from PubChem BioAssay AID1611 (NINDS Approved Drug Screening Program, 2009) are described below.

A short description of this test: inducers of human heat shock response, cell-based, HSE luciferase (AID 1611). The conditions noted are these: human cells, HSE-luciferase heat shock reporter; stronger effect = higher value.
In the case of `CC(=O)OCC1=C(C(=O)O)N2C(=O)[C@@H](NC(=O)CCCC(N)C(=O)O)C2SC1` (some centres undefined), the fold change was found to be 0.85.
Consider `N#C/C(=C\c1ccc(O)cc1)C(=O)O`, for which the fold change worked out at 1.34.
The result for `Clc1ccc(COC(Cn2ccnc2)c2ccc(Cl)cc2Cl)cc1` (centres undefined) reads 1.04; that for `NCC(O)c1ccc(O)cc1` (centres undefined), 1.61.
The result for `CCCCC[C@H]1C(=O)O[C@H](C)[C@H](NC(=O)c2cccc(NC=O)c2O)C(=O)O[C@@H](C)[C@@H]1OC(=O)CC(C)C` reads 0.64; that for `CCCCCCCCCCCCCCCC[N+](C)(C)C`, 0.93; that for `NCC(CC(=O)O)c1ccc(Cl)cc1` (centres undefined), 1.37.
The result for `Clc1ccc(CSC(Cn2ccnc2)c2ccc(Cl)cc2Cl)cc1` (centres undefined) reads 0.83; that for `CN(C)[C@@H]1C(=O)C(C(N)=O)=C(O)[C@@]2(O)C(=O)C3=C(O)c4c(O)ccc(Cl)c4[C@@](C)(O)[C@H]3C[C@@H]12`, 0.9; that for `CN(C)[C@@H]1C(=O)C(C(N)=O)=C(O)[C@@]2(O)C(=O)C3=C(O)c4c(O)cccc4[C@@](C)(O)[C@H]3[C@H](O)[C@@H]12`, 1.27.
As for `NC(=O)CN1CCCC1=O`, the fold change is 0.86.
The result for `CC[C@@H]1/C=C/C=C/C[C@H](C)[C@@H](O)[C@](C)(O)C(=O)[C@H](C)[C@@H](O)[C@H](C)C(=O)[C@H](C)[C@@H](O)[C@H](C)/C=C/C(=O)O[C@H]2[C@@H](C)[C@@H](CC1)O[C@@]1(CC[C@@H](C)[C@@H](C[C@H](C)O)O1)[C@@H]2C` reads 1.06; that for `COc1ccc2c(c1OC)C(=O)O[C@H]2[C@H]1c2cc3c(cc2CCN1C)OCO3`, 0.8; that for `CCN1C[C@@]2(COC)C3[C@@H](OC)[C@H]4[C@@H]1[C@]3(C(OC)C[C@H]2O)C1C[C@@]2(O)[C@H](OC(=O)c3ccccc3)C1[C@]4(OC(C)=O)[C@@H](O)[C@@H]2OC` (some centres undefined), 0.98.
